Data: PubChem BioAssay (NCATS)
The source made the active and inactive calls. Calls come from the whole dose curve; as a rule, active = well fitted curve in the direction sought with a large enough effect; inconclusive = small, poorly fitted or top-dose-only effect, or effect the other way, or another doubt; inactive = no such curve, though single readings can be large or run the other way.

Assay: Inducers of the Endoplasmic Reticulum Stress Response (ERSR) in human glioma: Validation (AID 504836)
Procedure, shortened: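 Stably transfected U87-MG human glioma cells carrying a GRP78-based luminescent sensor were seeded at 1000 cells/well, pin-dosed with compounds and incubated 16 h. Luciferase reagent was then added, and end-point luminescence was read after 10 min at room temperature.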

Row | Structure (SMILES) | outcome
1 | COCCCC/C(=N\OCCN)c1ccc(C(F)(F)F)cc1 | inactive
2 | Cc1cccc(C)c1OCC(C)N (stereo not drawn) | inactive
3 | CC[N+](C)(C)c1cccc(O)c1 | inactive
